# Experimental data from PubChem BioAssay (EPA / NIEHS).
# Inconclusive results are not listed. Calls of active or inactive are those of the source. The calls were made as follows: active = hit-call score of the fitted dose curve at least 0.9, where 1 is the maximum; inconclusive = response in the unintended direction; inactive = score below 0.9.
# Target: human Caspase 4 (CASP4), CASP4 (gene 837) (UniProt P49662)
# Assay: NVS_ENZ_hCASP4: NovaScreen (NVS) Enzymatic Assay for human Caspase 4 (CASP4) (AID 2283143)
# Experimental: NVS_ENZ_hCASP4 is a biochemical, single-readout assay that uses extracted gene-proteins from E. coli in a cell-free assay. Measurements were taken 2 hours after chemical dosing in a 96-well plate.NVS_ENZ_hCASP4 is one of one assay component(s) measured or calculated from the NVS_ENZ_hCASP4 assay. It is designed to make measurements of enzyme activity, a form of enzyme reporter, as detected with fluorescence intensity signals by Fluorescence technology.Data from the assay component NVS_ENZ_hCASP4 was analyzed into 1 assay endpoint. This assay endpoint, NVS_ENZ_hCASP4, was analyzed in the positive analysis fitting direction relative to DMSO as the negative control and baseline of activity. Using a type of enzyme reporter, loss-of-signal activity can be used to understand changes in the enzymatic activity as they relate to the gene CASP4. Furthermore, this assay endpoint can be referred to as a primary readout, because this assay has produced multiple assay endpoints where this one serves a enzymatic activity function. To generalize the intended target to other relatable targets, this assay endpoint is annotated to the protease intended target family, where the subfamily is cysteine protease.
# Binding assays used specific radioligands (tritiated, iodinated) with non-radioactive competitive displacement ligands in agonist or antagonist protocols (as indicated) and various reference compounds and inhibitors to titrate specific binding to receptors and transporters. Most enzyme assays (CYPs, kinases, phosphatases, proteases, HDACs) used recombinant protein and specific substrates (fluorescence mostly, some colorimetric and radioactive) and inhibitors, followed by a biochemical separation of substrate and product. All assays for the biochemical HTS were initially run in duplicate at a single concentration (10 uM for CYP450 assays and 25 uM for all others). Assay-chemical combinations meeting a pre-defined threshold (e.g., 30% inhibition and other criteria defined below) were then run in singleton concentration-response format with maximum concentration of 20 uM for CYPs and 50 uM for all others. Each assay was run with positive and negative controls, and concurrent controls on every plate. The follow-up (secondary) screen tested active chemical-pairs in concentration series, as well as a few additional assays not tested in the primary screen, some selected negative inactives, and several cases re-run in the concentration series for confirmatory purposes.
# Chain of human Caspase 4 (CASP4), CASP4 (gene 837) (P49662 whole entry, looked up): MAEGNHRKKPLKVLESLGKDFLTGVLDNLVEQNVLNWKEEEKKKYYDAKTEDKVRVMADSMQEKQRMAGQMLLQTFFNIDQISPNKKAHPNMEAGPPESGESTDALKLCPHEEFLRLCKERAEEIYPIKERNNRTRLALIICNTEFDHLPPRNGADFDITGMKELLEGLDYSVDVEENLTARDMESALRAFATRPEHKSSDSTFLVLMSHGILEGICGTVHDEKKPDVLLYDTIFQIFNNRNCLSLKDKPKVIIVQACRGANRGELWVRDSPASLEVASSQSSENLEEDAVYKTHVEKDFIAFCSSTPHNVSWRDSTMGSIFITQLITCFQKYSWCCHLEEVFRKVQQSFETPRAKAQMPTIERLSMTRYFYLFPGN
row,Compound,outcome
1,CCOc1cccc(-n2cc(C(=O)N3CCN(c4cc(C(=O)O)c5ccccc5c4)CC3)nc2-c2ccc(C)cc2)c1,inactive
2,Nc1ccc(Nc2ccccc2)cc1,inactive
3,CNS(=O)(=O)c1cc(C(=O)N2CCC(CCN3C4CCC3CC(n3c(C)nc5ccccc53)C4)(c3cccc(F)c3)CC2)c(Cl)cc1F (stereo unspecified),inactive

# Target: CDK2 (gene 1017) (UniProt P24941)
# Assay: NVS_ENZ_hCDK2: NovaScreen (NVS) Enzymatic Assay for human Cyclin-Cependent Kinase 2 (CDK2) (AID 2283144)
# How it was run: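 Compounds screened in duplicate at 25 uM, then in singleton concentration-response to a maximum of 50 uM, against recombinant CDK2; kinase activity read 1 hr after dosing by fluorescence with mobility-shift separation of substrate and product.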
Compound,AC50,outcome
COc1ccc2sc(C(=O)Nc3nnn[nH]3)c(OC(C)C)c2c1,10.1 µM (active),–
O=C(O)c1cc(N=Nc2ccc(S(=O)(=O)Nc3ccccn3)cc2)ccc1O,–,inactive
C=CCCCCCCCCC(=O)O,–,inactive
